Laboratory results as given in PubChem BioAssay (NCI).
This is part of a sample that, as a whole, favours compounds with a hit. Of some 83,000 tested, about 20% had one in any assay.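 Step 1: grow cells in 96-well plates. Step 2: add test compound at a single concentration. Step 3: incubate 48 h. Step 4: record percent growth.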 A number with no mark means an inactive call. The source made the active and inactive calls. The calls were made as follows: active = growth percent below 10; inactive = the rest.

Key:
Assay in all cases: NCI-60 one-dose screen, 48 h (100 = growth as untreated, 0 = no growth, -100 = all killed)
Settings in all cases: 10 µM unless noted
[1] = system: NCI-H23 lung
[2] = system: NCI-H322M lung
[3] = system: HOP-62 NSCLC
[4] = system: NCI-H460 lung
[5] = system: HOP-92 NSCLC
[6] = system: NCI-H522 lung
[7] = system: A549/ATCC NSCLC
[8] = system: 786-0 renal
[9] = system: COLO 205 colon
[10] = system: DU-145 prostate
[11] = system: K-562 leukemia
[12] = system: MALME-3M melanoma
[13] = system: MDA-MB-231 breast
[14] = system: RXF 393 renal
[15] = system: SF-268 CNS
[16] = system: SF-295 CNS
[17] = system: SF-539 CNS
[18] = system: UACC-257 melanoma
[19] = system: M14 melanoma
[20] = system: HCT-15 colon

Row | Structure (SMILES) | growth [1] | growth [2] [%] | growth [3] [%] | growth [4] | growth [5] | growth [6] | growth [7] | growth [8] | growth [9] | growth [10] | growth [11] | growth [12] | growth [13] | growth [14] | growth [15] | growth [16] | growth [17] | growth [18] | growth [19] | growth [20]
1 | c1ccc(-c2ccc(-c3nc4ccccc4[nH]3)cc2)cc1 | 94% | 98.9 | 80.5 | 95.6% | 69.7% | 94.3% | 91.8% | 88% | 102% | 95.2% | 7.32% (active) | 92.4% | 64.3% | 92.1% | 77.8% | 101% | 99% | 98% | 93.8% | 78.5%
2 | CCn1c(SCC(=O)Nc2cc(C(F)(F)F)ccc2Cl)nc2ccccc2c1=O | 70.9% | 78.8 | 64.2 | 28.6% | 9.17% (active) | 50.7% | 50.5% | 56.4% | 52.6% | 38.2% | -46.2% (active) | -15.6% (active) | -25.6% (active) | 44.4% | 32.6% | 67.3% | 69.1% | -32% (active) | -67% (active) | 36.7%
3 | COc1cc(C(C)n2cc(-c3ccccc3)nn2)ccc1OC1CCCCC1 (stereo not drawn) | 47.7% | 78.1 | 69.4 | 70.5% | 69.9% | 50.3% | 61.6% | 78.1% | 97.9% | 84.3% | 25.9% | 87.7% | 77.9% | 98% | 78.2% | 41.2% | 65% | 52.1% | 79.1% | 61.2%
4 | COc1ccc(N)c(-c2cc3c(c4c2[nH]c2ccc(OC)cc24)CCCC3)c1 | 91.2% | 71.5 | 70.4 | 83.1% | 72.2% | 57.1% | 64.1% | 78.3% | 102% | 83.7% | 76.8% | 108% | 77.6% | 87.1% | 73.8% | 88.8% | 98% | 67.9% | 78.5% | 58.6%
5 | O=S1(=O)N(Cc2ccccc2)[C@@H](Cc2ccccc2)[C@H](O)[C@H](O)[C@H](Cc2ccccc2)N1Cc1ccccc1 | 1.32% (active) | 12.6 | 18.4 | -44.8% (active) | 4.2% (active) | 9.21% (active) | 6.12% (active) | -1.43% (active) | -0.273% (active) | -23.4% (active) | 3.12% (active) | -14.2% (active) | -7.98% (active) | -40.8% (active) | 25.3% | -11.2% (active) | -5.16% (active) | -22.1% (active) | -2.4% (active) | 3.16% (active)
6 | CN1CCN(Cc2ccc(NC(=O)c3[nH]ncc3Nc3cc(OC4CCCC4)ncn3)cc2)CC1 | 45.8% | 45.9 | 55.4 | 22.2% | 14.9% | 26.2% | 8.79% (active) | 20.9% | 7.6% (active) | 37.9% | 1.53% (active) | 65.4% | 23.8% | -0.487% (active) | 40.7% | 45.9% | 30.3% | 48.1% | 19.9% | 12.9%
7 | COC(=O)c1cc2c(n1Cc1ccccc1)-c1oncc1CCC2 | 81.5% | 114 | 72.9 | 94.7% | 75.3% | 39.1% | 49.3% | 92.3% | 55% | 102% | 17.8% | 49.5% | 64.2% | 73.7% | 86.8% | 74.7% | 69.1% | 76.2% | 57.5% | 40.9%
8 | COc1cc(C(=O)O/N=C(\N)Cc2cccc3ccccc23)cc(OC)c1OC | 80.7% | 18.1 | 27.6 | -47.9% (active) | -7.36% (active) | -10.9% (active) | 12.2% | 45.9% | -92.6% (active) | 47.5% | -43.2% (active) | -85.9% (active) | -46.6% (active) | 7.59% (active) | 17.6% | -84.6% (active) | -88.7% (active) | -89.3% (active) | -72.7% (active) | –
9 | COc1cc(/C=C2\CN(C)C/C(=C\c3cc(CN4CCCC4)c(O)c(OC)c3)C2=O)cc(CN2CCCC2)c1O | 52.2% | 84.7 | 82 | 34.1% | 66.8% | 34.7% | 85.6% | 72.2% | 49% | 60.8% | 19.4% | 86% | 58.9% | 68.9% | 61.3% | 100% | 68.2% | 93.7% | 99.1% | 88%
10 | COc1ccc2oc(=O)cc(Cn3cc(Cn4cnc5c4c(=O)n(C)c(=O)n5C)nn3)c2c1 | 101% | 101 | 101 | 105% | 104% | 98.6% | 103% | 98% | 110% | 105% | 103% | 91.5% | 98% | 120% | 100% | 102% | 94% | 98% | 100% | 105%
11 | CCOC(=O)c1sc(-c2ccc(OS(=O)(=O)c3cccs3)c(C=O)c2)nc1C | 11.4% | 47.3 | 22.5 | 3.56% (active) | 11.9% | -2.27% (active) | 32.5% | 5.71% (active) | 79.6% | 8.94% (active) | 4.3% (active) | -5.26% (active) | -16.8% (active) | 19% | 9.2% (active) | -8.21% (active) | -26.2% (active) | 32.1% | -17.6% (active) | 1.42% (active)
12 | CCCCCCc1cc2cc(-c3csc(/C=C/c4ccccc4)n3)c(=O)oc2cc1O | 54.5% | 63.9 | 34.9 | 17.7% | -3.21% (active) | -30.7% (active) | 28.7% | 30.1% | -93.5% (active) | 53.3% | -25.8% (active) | -79.9% (active) | -8.21% (active) | -9.75% (active) | 17% | -55% (active) | -77.3% (active) | -78.3% (active) | -58.3% (active) | 18.9%
13 | C=C[C@@H]1CCC/C=C/[C@@H]2C[C@H](O)C[C@H]2[C@H](O)/C=C/C(=O)O1 | 5.64% (active) | 38.3 | 19.2 | 13.5% | 25.5% | -24.5% (active) | 22.6% | -12.9% (active) | -78.4% (active) | 21.1% | 11.4% | -12.5% (active) | -47.9% (active) | -5.1% (active) | 8.16% (active) | 14.6% | 30.3% | 33.5% | 21% | 11.6%
14 | O=C(Nc1ccc(C23CC4CC(CC(c5ccccc5)(C4)C2)C3)cc1)c1cccs1 | 71.4% | 92.5 | 119 | 69.9% | 86.5% | 59.9% | 72.9% | 78.7% | 91.4% | 84.7% | 26.5% | 84.5% | 87.5% | 77.5% | 103% | 105% | 92% | 75.4% | 71.1% | 60.2%
15 | O=c1cc(-c2ccccc2)oc2cc(OCc3cn(Cc4ccc(F)cc4)nn3)cc(OCc3cn(Cc4ccc(F)cc4)nn3)c12 | 29.2% | 43.5 | 12.4 | 2.98% (active) | -18% (active) | 17.6% | 23.2% | 1.13% (active) | 68.4% | 40% | 45.5% | 15.2% | 9.1% (active) | -8.05% (active) | 21.8% | 38.9% | -10.5% (active) | 46.4% | 56.8% | 73.5%
16 | COc1cc(C(=O)Nc2ccc(-c3nc4ccccc4[nH]3)cc2)cc(OC)c1OC | 72.6% | 94.5 | 42.5 | 22.6% | 56.4% | 25% | 45.8% | 73.4% | 44.6% | 87.9% | 15.2% | 81.3% | 61.4% | 28% | 55.4% | 9.85% (active) | 34.7% | 78.1% | 43.5% | –
